According to the supplement of paper PMC10498489:
Among all 2,300 compounds or so, about 330 (14%) showed activity. Only a sample is shown. A number with no mark means an inactive call.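 The calls were made as follows: active = median modified Z-score above 1.96; inactive = 1.96 or below.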

Tested on: HepG2 Srxn1-GFP reporter cells (+30 nM CDDO-Me)
Assay: Srxn1-GFP intensity median modified Z-score relative to plate median; higher = stronger NRF2 / oxidative stress reporter activation, active = hit call of the paper
Settings: 10 µM; exposure time: 24h
How it was run: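 Per-cell cytoplasmic GFP was measured on confocal images of formaldehyde-fixed, Hoechst-stained HepG2 Srxn1-GFP BAC reporter cells, excluding images with fewer than 100 cells. Before this, the cells (20,000 per well, 96-well plates) were co-exposed for 24 h to compound at 10 μM and an NRF2 activator at 30 nM with ≤0.1% DMSO, in three replicate plates. Each value is the median over replicates of the per-plate modified Z-score of GFP intensity. That score was scaled with 1.4826 × median absolute deviation.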

Row | Compound | Srxn1-GFP intensity median modified Z-score
1 | CC(=O)C1CCC2C3CC=C4C[C@@H](O)CC[C@]4(C)C3CC[C@]12C (some centres undefined) [euspeclibcmpd1041] | 0.815
2 | CC(=O)[C@@]1(O)CCC2C3CC=C4CC(=O)CC[C@]4(C)C3CC[C@@]21C (some centres undefined) [euspeclibcmpd1279] | -0.195
3 | CCOC(=O)NN=c1[nH]ncc2ccccc12 [euspeclibcmpd1066] | 0.23
4 | COC(=O)CC1C(C)(C)C(O)C2CC3=C4CC(O)OC(c5ccoc5)C4(C)CCC3C1(C)C2=O (centres undefined) [euspeclibcmpd1860] | 0.479
5 | O=[N+]([O-])c1cccc2c[nH]nc12 [euspeclibcmpd1788] | -0.00617
6 | CC(=O)Nc1ccc(S(=O)(=O)Nc2ccc(C)cc2)cc1 | 0.323
7 | O=c1c2c3c(sc2nc(SCc2ccc(Cl)c(Cl)c2)n1-c1ccccc1)CCCC3 | 1.55
8 | CC1=C(CCC(=O)O)c2cc3nc(cc4[nH]c(cc5[nH]c(cc1n2)c(C)c5C(C)O)c(C)c4C(C)O)C(C)=C3CCC(=O)O (centres undefined) [euspeclibcmpd1687] | 8.82 (active)
9 | OC[C@H]1O[C@@H](O[C@H]2[C@H](O)[C@@H](O)[C@@H](O)O[C@@H]2CO)[C@H](O)[C@@H](O)[C@@H]1O [euspeclibcmpd2099] | -0.374
10 | CC(C=CC1(O)C(C)=CC(=O)CC1(C)C)=CC(=O)O (centres undefined) [euspeclibcmpd1542] | 0.012
11 | CN(C)c1cc(NC(=O)CNC(C)(C)C)c(O)c2c1C[C@H]1C[C@H]3[C@H](N(C)C)C(=O)C(C(N)=O)C(=O)[C@@]3(O)C(=O)C1C2=O (some centres undefined) [euspeclibcmpd1297] | -0.316
12 | O=C(O[C@@H]1Cc2c(O)cc(O)cc2O[C@@H]1c1cc(O)c(O)c(O)c1)c1cc(O)c(O)c(O)c1 [euspeclibcmpd1546] | 1.25
13 | CC(=O)OC1C[C@@]2(C)C(C[C@@H](O)C3[C@]2(C)CC[C@H]2[C@H](C)[C@H](O)CC[C@]32C)C1=C(CCC=C(C)C)C(=O)O (some centres undefined) [euspeclibcmpd136] | -0.739
14 | CC(C)(C)OC(=O)N1[C@H](CNCC(=O)NCC2CC2)COC1(C)C | 0.298
15 | C[C@]12CCC(=O)CC1=CCC1C2C(=O)C[C@@]2(C)C1CC[C@]2(O)C(=O)CO (some centres undefined) [euspeclibcmpd1248] | -0.459
16 | N#Cc1ccc(C(=O)NCCCCN2CCOCC2)cc1 | 0.374
17 | CON [euspeclibcmpd1358] | -0.128
18 | COc1ccc2c(c1)OCC(Cc1ccc(OC)c(OC)c1)C2=O (centres undefined) [euspeclibcmpd1645] | 15.4 (active)
19 | COc1cc(O)c2c(=O)cc(-c3ccc(O)cc3)oc2c1 [euspeclibcmpd2253] | 0.0845
20 | CC1CN(C(=O)CSc2nc3ccc(Br)cc3c3nc(=O)c(-c4ccccc4)nn23)CC(C)O1 (centres undefined) | 2.28 (active)
21 | CC(=O)O[C@H]1CC[C@@]2(C)C(C[C@@H](OC(C)=O)[C@]3(C)C2CC[C@@]2(C)[C@H](c4ccoc4)OC(=O)C4O[C@]423)C1(C)C (some centres undefined) [euspeclibcmpd2319] | 5.12 (active)
22 | CCCCCCCCCCCCCCCC[N+](C)(C)C [euspeclibcmpd1124] | 7.69 (active)

Row | Compound | Srxn1-GFP intensity median modified Z-score
23 | CC(=O)NC(CC(=O)NC(CCC(=O)O)C(=O)O)C(=O)O (centres undefined) [euspeclibcmpd1295] | -0.164
24 | O=C1CC(c2ccccc2)Oc2ccccc21 (centres undefined) [euspeclibcmpd1376] | 3.07 (active)
25 | O=C(O[C@@H]1Cc2c(O)cc(O)cc2OC1c1cc(=O)c(O)c2c(O)c(O)cc(C3Oc4cc(O)cc(O)c4C[C@H]3O)c2c1)c1cc(O)c(O)c(O)c1 (some centres undefined) [euspeclibcmpd1583] | -0.77
26 | CC(C)(C)NC[C@@H](O)COc1nsnc1N1CCOCC1 [euspeclibcmpd295] | -0.119
27 | CC(=O)OCC(=O)[C@@]1(O)[C@H](C)CC2C3CC=C4CC(=O)C=C[C@]4(C)[C@@]3(F)[C@@H](O)C[C@@]21C (some centres undefined) [euspeclibcmpd2125] | -0.395
28 | O=C(/C=C/c1ccccc1)c1ccc(O)cc1 | 4.36 (active)
29 | CCCCCC(=O)O[C@]1(C(C)=O)CCC2C3CC=C4CC(=O)CC[C@]4(C)C3CC[C@@]21C (some centres undefined) [euspeclibcmpd155] | 13.5 (active)
30 | CC1=C(/C=C/C(C)=C/C=C/C(C)=C/CO)C(C)(C)CCC1 [euspeclibcmpd419] | -0.0835
31 | O=c1c2ccccc2[nH]c2ccccc12 | 0.588
32 | C[C@H](CCC(=O)NCC(=O)O)[C@H]1CCC2C3C(C[C@H](O)[C@@]21C)[C@@]1(C)CC[C@@H](O)CC1C[C@H]3O (some centres undefined) [euspeclibcmpd1671] | -0.257
33 | CC1(C)SC2C(NC(=O)C(N)c3ccccc3)C(=O)N2C1C(=O)O (centres undefined) [euspeclibcmpd2081] | -0.172
34 | COc1c(-c2coc3cc4c(cc3c2=O)CC(OC(C)=O)C(C)(C)O4)ccc2c1C=CC(C)(C)O2 (centres undefined) [euspeclibcmpd1654] | 13.6 (active)
35 | CCc1cc(Cl)c(OC)c(C(=O)NCC2CCCN2CC)c1O (centres undefined) [euspeclibcmpd333] | 0.457
36 | CC(C)Cn1cnc2c(=N)[nH]c3ccccc3c21 [euspeclibcmpd542] | -0.55
37 | COc1ccc([C@@H]2CC(=O)c3c(O)cc(O[C@@H]4O[C@H](CO[C@H]5O[C@@H](C)[C@H](O)[C@@H](O)[C@H]5O)[C@@H](O)[C@H](O)[C@H]4O)cc3O2)cc1O [euspeclibcmpd1499] | -0.332
38 | CC(C)CCCC(C)C1CCC2C3CC(=O)C4C[C@@H](O)CC[C@]4(C)C3CC[C@]12C (some centres undefined) [euspeclibcmpd2198] | -0.502
39 | CN1C(=O)CC[C@H]1c1cccnc1 [euspeclibcmpd75] | -0.303
40 | COc1ccc2c(=O)ccoc2c1 [euspeclibcmpd1397] | 0.575
41 | CCCCc1oc2ccccc2c1C(=O)c1cc(I)c(OCCN(CC)CC)c(I)c1 [euspeclibcmpd976] | -0.752
42 | O=C(/C=C/c1ccccc1)c1ccc(O)cc1 [euspeclibcmpd1718] | 12.6 (active)
43 | CC1(C)C(C(=O)O)N2C(=O)C[C@H]2S1(=O)=O (some centres undefined) [euspeclibcmpd473] | -0.4
44 | NC(O)=NO [euspeclibcmpd156] | 0.197
